Most compounds without a hit are left out; they make up all but 4.3% or so of the library.
TRPM1 prom inh = inhibitors of MITF-driven TRPM1 promoter in melanoma cells; SK-MEL-5 TRPM1 promoter luciferase, 24 h; inhibition, % at 12.5 µM; 330,000 tested, 0.83% active;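 active = mean inhibition across replicates of 60% or more, whatever share of single replicates reaches that level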
HIF-2a inh = blocks HIF-2a reporter activity. 360,000 tested, 0.72% active. inhibition, % at 18.8 µM. AID 624352. 786-0 RCC cells HIF-2a reporter, luciferase luminescence, overnight;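 active = inhibition of the luminescence signal of 40% or more relative to plate controls, in a single-dose primary screen at 18.75 µM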
KKLEB tox = counter-screen for CF NF-kB inhibitors: cytotoxicity | 360,000 tested, 0.36% active | activity change (cytotoxicity), % at 5 µM | KKLEB CF airway cells viability, ATPlite luminescence, overnight; active compounds read low; cells stimulated with P. aeruginosa culture filtrate | AID 602141;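 active = corrected activity change at or below -50% at 5 µM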
CF NFkB block = blocks PAF-induced NF-kB reporter in cystic fibrosis cells; KKLEB NF-kB-GFP reporter, GFP fluorescence overnight; inhibition, % at 5 µM; 360,000 tested, 0.86% active; AID 588850;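 active = at least 50% inhibition at 5 µM, scaled per plate between neutral and stimulator controls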;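 note: PAF is a Pseudomonas aeruginosa culture filtrate used as stimulus; plate controls were PAF-stimulated DMSO wells for no effect and unstimulated DMSO wells for full effect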
Peg3 prom inh-1 = Peg3 promoter activity inhibition | HeLa PEG-Prom luciferase reporter, luminescence, overnight | inhibition, % at 20 µM | 360,000 tested, 1.7% active | AID 588405;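 active = inhibition of at least 50% at 20 µM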
CHOP inh = inhibitors of CHOP induction in ER stress response; AID 2732; CHO-K1 CHOP-promoter luciferase, tunicamycin-induced, 15-18 h; 220,000 tested, 3.8% active; inhibition, % at 10 µM;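 active = compounds that reduced the stress-induced luciferase reporter signal by more than about 70% of percent inhibition, limit read from the data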;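 note: 0% = tunicamycin plus vehicle and 100% = wells without tunicamycin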
Peg3 prom inh-2 = confirmation of Peg3 promoter inhibitors | shares compounds with Peg3 prom inh-1 | HeLa PEG-Prom luciferase reporter, luminescence, overnight | inhibition, % at 20 µM | 1,300 tested, 84% active;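 active = at 20 µM dose, 40% or more inhibition averaged across four replicates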
* hit, by the source's call; . = no result given.

SMILES | TRPM1 prom inh | HIF-2a inh | KKLEB tox | CF NFkB block | Peg3 prom inh-1 | CHOP inh | Peg3 prom inh-2
CC(C)(C)OC(=O)[C@H](Cc1ccccc1)NC(=O)c1[nH]cnc1C(=O)Nc1ccc(Cl)cc1 | 1 | -1 | -2 | 16 | 85* | 51 | 29
COc1ccc(Nc2nc(N3CCN(S(=O)(=O)N(C)C)CC3)nc3ccccc23)cc1 | -5 | 11 | -19 | -12 | 34 | . | .
Cc1cc(Br)ccc1NC(=O)CNC(=O)Cn1ncc(Cl)c(Cl)c1=O | 94* | 8 | -51* | 91* | 111* | 106* | 98*
Cc1nn(C)c(C)c1NC(=O)CSc1nc(Cc2ccccc2)nc2c1cnn2-c1ccccc1 | -7 | 1 | -6 | 0 | 96* | . | 1
COc1ccc(/C=C/C(=O)c2ccc3c4c(cccc24)CC3)cc1OC | -7 | -41 | -27 | 28 | 69* | -64 | 84*
COc1ccc(C(O)(CCC(C)C)C(CN2CCOCC2)c2ccccc2)cc1 (stereo not given) | 10 | 10 | -4 | 11 | 59* | . | 47*
CCCCS(=N)(=O)CC[C@H](N)C(=O)O (stereo not given in full) | . | . | . | . | . | 44 | .
CNCCC(Oc1ccccc1C)c1ccccc1 (stereo not given) | . | . | . | . | . | 47 | .
O=C(O)c1ccc(N/N=C/c2ccc(-c3ccccc3)cc2)cc1 | -85 | -312 | 8 | -1 | -272 | -12 | .
CC1(C)C(=O)C=CC(=O)C(C)(C)C(=O)C=CC(=O)C(C)(C)C2=CC=C(O2)C(C)(C)C(=O)C=CC1=O | 92* | 2 | -9 | 46 | 106* | . | 100*
Cc1cccc2c(SCC(N)=O)nc(-c3ccccc3)nc12 | 0 | 10 | 0 | -4 | 51* | . | 33
COC(=O)c1ccccc1-c1ccc(/C=N/Nc2nc(N3CCCC3)nc(N3CCCC3)n2)o1 | 6 | 14 | 6 | -13 | 52* | -1 | 56*
CCCSc1ccc([C@@H]2[C@H]3C(=O)N(CC)C(=O)[C@H]3[C@]3(C(=O)OC)CCCCN23)cc1 | 6 | 13 | -14 | 11 | 30 | . | .
COC(=O)CCC[C@H]1CC2(C[C@H](CCCO[Si](C)(C)C(C)(C)C)N1C(=O)OC(C)(C)C)OCCO2 | 7 | 14 | -6 | 14 | 0 | . | .
CCOc1ccc(CCNC(=O)C2CCCN(S(=O)(=O)N3CCCCC3)C2)cc1OCC (stereo not given) | . | 12 | 12 | 8 | 0 | . | .
CCCC(=O)NC(c1cccc([N+](=O)[O-])c1)c1ccc2cccnc2c1O (stereo not given) | . | 13 | -5 | 12 | 58* | . | 66*
O=C(c1cc(-c2ccccn2)nc2ccc(Cl)cc12)N1CCN(CCc2ccccc2)CC1 | 13 | 17 | -18 | 4 | 51* | 19 | 36
Cc1ccc(NC(=O)c2oc3ccccc3c2COC(C)C)cc1S(=O)(=O)N1CCOCC1 | 5 | 4 | 1 | 0 | 42 | . | .
Cc1ncc(CO)n1Cc1ccc(Cl)cc1 | . | 10 | -14 | 9 | 12 | . | .
COc1cccc(/C=N/NC(=O)c2c(-c3ccccc3)noc2C)c1O | 47 | -7 | -11 | 7 | 55* | 53 | 56*
Cc1cc(=O)oc2cc(OCC(=O)c3ccc4c(c3)NC(=O)CO4)ccc12 | 1 | -2 | -4 | 0 | 53* | 33 | 5
COCCN1C(=O)COc2ccccc2C1C(=O)Nc1c(C)cccc1C (stereo not given) | . | 4 | . | . | . | . | .
O=C(NCc1cccnc1)c1csc([C@@H]2O[C@H](CO)[C@H](O)[C@H](O)[C@H]2O)n1 | . | 13 | -3 | 16 | 13 | . | .
N=c1n(CC(=O)c2ccc([N+](=O)[O-])cc2)c2ccccc2n1Cc1ccccc1 | 85* | 12 | -31 | 3 | 66* | 75* | 42*
COc1ccc(-c2cc3nc4n(c(=O)c3s2)CCC4)cc1 | 51 | 15 | 0 | -33 | 59* | 46 | 32
SMILES | TRPM1 prom inh | HIF-2a inh | KKLEB tox | CF NFkB block | Peg3 prom inh-1 | CHOP inh | Peg3 prom inh-2
CCN1CCN(Cc2c(O)ccc3c2O/C(=C\C=C\c2ccccc2)C3=O)CC1 | 57 | 92* | -3 | 21 | 108* | -53 | 77*
COc1cccc(/C=C2/Sc3ccc(C(=O)NCCCN4CCCC4)cc3NC2=O)c1 | 55 | 7 | -3 | -12 | 78* | . | 94*
COc1ccc(S(=O)(=O)N2c3ccccc3OCC2c2ccccc2)cc1 (stereo not given) | 22 | 29 | -13 | 12 | 50* | 22 | 46*
CCn1c(SCC(=O)Nc2nc3ccc(OC)cc3s2)nc2c1c(=O)n(C)c(=O)n2C | -3 | -12 | 0 | -15 | 62* | 84* | 35
Cc1cc(C)c(S(=O)(=O)Nc2ccc3c(c2)CCC3)c(C)c1 | 4 | 17 | -1 | 25 | 51* | 84* | 41*
C[C@H]1CCC[C@@]2(O[C@H](CCO)C[C@H](O)[C@H]2O)O1 | 1 | 15 | 8 | 29 | 11 | . | .
C[C@H]1CN([C@@H](C)CO)C(=O)c2cc(C#CC3CCCC3)cnc2O[C@H]1CN(C)C(=O)Cc1ccccn1 | . | 7 | 5 | -4 | -18 | . | .
COc1cccc2sc3ccc(C#CC4(N)CCCCC4)cc3c(=O)c12 | -12 | -194 | -17 | -20 | -33 | . | .
CC(=O)n1cc(N(C(=O)CCl)c2ccc([N+](=O)[O-])cc2)c2ccccc21 | 69* | 30 | -83* | 80* | 90* | 106* | 99*
COP(=O)(OC)c1ccc(NCc2cc(O)ccc2O)cc1 | -11 | -18 | -4 | 23 | -2 | . | .
OC[C@@H]1[C@@H](c2ccc(Cl)cc2)C(c2cccc(Cl)c2)=NN1c1ccccc1 | -4 | -3 | -2 | 34 | 54* | . | 65*
CCC(=O)Nc1cccc(C(=O)/C=C/c2cccs2)c1 | -11 | -76 | -14 | -9 | -103 | -58 | .
COc1ccc(Cc2ccccc2C(=O)O)cc1 | 1 | 1 | 7 | -15 | 5 | . | .
CN1C/C(=C/c2cccnc2)C(=O)/C(=C/c2cccnc2)C1 | 100* | 33 | 1 | 57* | 87* | 81* | 2
COC(=O)c1ccc2nc(-c3ccc(C)cc3)c(Cc3cccc(Cl)c3)n2c1 | . | -9 | . | . | . | . | .
CC(C)(CO)CNC1CCCN(C2Cc3ccccc3C2)C1 (stereo not given) | 7 | 11 | -1 | 6 | 6 | . | .
O=C(COC(=O)c1cc(=O)c2ccccc2o1)Nc1ccccc1F | -9 | 2 | 10 | -22 | 0 | . | .
CC(=O)Nc1ccccc1OCc1cnc(Cl)s1 | -5 | 5 | 9 | 5 | 7 | 8 | .
C=CCc1cccc(/C=N/NC(=O)C(C)Nc2cccc(C)c2)c1O (stereo not given) | 14 | 21 | -13 | 38 | 50* | 91* | 44*

High-throughput results as filed in PubChem BioAssay.
